Hits are enriched below; roughly 13% of the tested compounds scored in any of these assays.
USP8 inh: human USP8 deubiquitinase inhibition; P40818; purified USP8, Ub-rhodamine cleavage fluorescence, 30 min; inhibition, % at 20 µM; 4.2% of 47,000 active; AID 1645853
USP30 inh: human USP30 deubiquitinase inhibition; Q70CQ3; AID 1645860; purified USP30, Ub-rhodamine cleavage fluorescence; 5.3% of 47,000 active; inhibition, % at 25 µM
USP10 inh: inhibitors of human USP10 deubiquitinase; inhibition, % at 20 µM; Q14694; 1.1% of 47,000 active; purified USP10, Ub-rhodamine fluorescence, 60 min
USP28 inh: human USP28 deubiquitinase inhibition | 3% of 47,000 active | inhibition, % at 25 µM | AID 1645857 | Q96RU2 | purified USP28, Ub-rhodamine cleavage fluorescence, 30 min
Target sequence (Q96RU2 whole entry, looked up): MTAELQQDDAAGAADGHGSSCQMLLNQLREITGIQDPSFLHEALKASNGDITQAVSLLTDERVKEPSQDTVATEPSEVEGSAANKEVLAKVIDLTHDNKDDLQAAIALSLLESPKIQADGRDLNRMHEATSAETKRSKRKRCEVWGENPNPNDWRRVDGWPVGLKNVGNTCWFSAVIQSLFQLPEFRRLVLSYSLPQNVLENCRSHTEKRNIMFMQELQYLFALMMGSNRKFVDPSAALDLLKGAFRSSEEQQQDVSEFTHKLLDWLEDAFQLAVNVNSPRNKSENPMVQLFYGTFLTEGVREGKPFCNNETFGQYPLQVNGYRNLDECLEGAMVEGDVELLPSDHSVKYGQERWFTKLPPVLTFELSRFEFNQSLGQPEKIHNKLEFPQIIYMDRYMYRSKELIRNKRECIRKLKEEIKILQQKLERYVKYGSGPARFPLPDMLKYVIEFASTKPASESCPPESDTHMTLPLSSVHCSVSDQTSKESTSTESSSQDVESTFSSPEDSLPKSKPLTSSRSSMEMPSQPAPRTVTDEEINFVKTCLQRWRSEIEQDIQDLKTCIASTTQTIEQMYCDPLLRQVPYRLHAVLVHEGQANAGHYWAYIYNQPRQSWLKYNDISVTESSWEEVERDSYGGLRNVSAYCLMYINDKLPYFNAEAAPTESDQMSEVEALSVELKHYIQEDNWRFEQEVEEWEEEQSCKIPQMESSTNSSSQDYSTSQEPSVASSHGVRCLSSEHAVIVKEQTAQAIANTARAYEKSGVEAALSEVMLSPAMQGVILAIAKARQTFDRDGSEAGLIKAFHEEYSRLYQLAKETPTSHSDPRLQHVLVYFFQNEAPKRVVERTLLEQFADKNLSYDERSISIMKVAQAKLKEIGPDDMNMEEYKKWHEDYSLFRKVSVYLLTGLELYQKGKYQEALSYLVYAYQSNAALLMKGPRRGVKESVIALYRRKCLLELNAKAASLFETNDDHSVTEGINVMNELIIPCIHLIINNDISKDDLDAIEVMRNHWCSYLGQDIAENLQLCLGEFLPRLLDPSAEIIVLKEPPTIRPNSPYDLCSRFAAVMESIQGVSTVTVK
USP17 block: inhibitors of human USP17 deubiquitinase; 6.5% of 47,000 active; inhibition, % at 50 µM; purified USP17, Ub-rhodamine cleavage fluorescence, 3 h; AID 1645855; A8MUK1
A number is an active result; i = inactive; nt = not tested or not shown. No stated cut-off is given here; in the data, active means inhibition above about 30%; inactive means the rest.

SMILES	USP8 inh	USP30 inh	USP10 inh	USP28 inh	USP17 block
CCN(Cc1ccc2c(c1)OCO2)C(=O)Cn1cnc2c(cnn2-c2ccccc2)c1=O	i	i	i	i	i
O=C(C1CCCN(S(=O)(=O)Cc2ccccc2)C1)N1CCC(Cc2ccccc2)CC1 (stereo unspecified)	i	31	i	i	i
COc1ccc(NC(=O)CS(=O)c2ccc(Cl)c(Cl)c2)cc1 (stereo unspecified)	i	47	i	i	i
COC(=O)c1cc2c(ccn2C)n1CC(=O)NC1CC1	i	i	i	i	i
O=C(N[C@H]1[C@H](O)[C@H](O)C[C@@H]1C1CCCCC1)C1CC1	i	49	i	i	i
COc1ccc(CNC(=O)C2(C)Cn3nc(C)cc3C(=O)N2c2ccc3c(c2)OCCO3)cc1 (stereo unspecified)	i	i	i	i	i
COc1cccc(COC(=O)C2=CN(C)S(=O)(=O)N=C2C)c1	i	i	i	i	i
CCCCN1CC(C(=O)Nc2ccc(C(=O)Nc3ccc(Cl)c(Cl)c3)cc2)CC1=O (stereo unspecified)	i	i	i	i	i
CCN1Cc2c(C(=O)N3CCCCC3C)ncn2-c2ccccc2S1(=O)=O (stereo unspecified)	i	i	i	i	i
Cc1ccc(C(C(=O)NCc2ccc3c(c2)OCO3)N(C(=O)c2ccc3c(c2)OCCO3)C2CCCC2)cc1 (stereo unspecified)	47	i	i	i	49
CN1CC2(CCN(C(=O)c3ccc[nH]3)CC2)COc2ccccc2S1(=O)=O	i	i	i	i	i
O=C(COc1cccc(F)c1)N1CCCC(c2[nH]nc3nccnc23)C1 (stereo unspecified)	i	i	i	i	i
O=C(Nc1ccc(N2CCN(Cc3ccc(F)cc3)C2=O)nc1)C1CCC1	i	63	i	38	60
Cc1nccc(-c2ccc3c(c2)OCO3)n1	i	i	i	i	i
Cc1ccc(-c2cc(N3CCN(S(C)(=O)=O)CC3)ncn2)cc1	i	47	i	i	47
NC(=O)c1cc2ccccc2nc1C1CCN(C(=O)CCN2CCOCC2)CC1	i	i	i	i	i
CCn1nc(-n2cnnc2)c(NS(=O)(=O)c2ccc(C)c(C)c2)c1C	i	i	i	i	i
COC(=O)c1cc(NC(=O)/C=C/c2ccc(Cl)cc2)ccc1N1CCOCC1	i	i	i	50	i
Cc1cc(-c2ccccc2)cc(C2CCCN(C(=O)c3ccccc3)C2)n1 (stereo unspecified)	i	i	i	i	i
COc1ccc(C(=O)CSc2nc3ccccc3n2C)c(F)c1	i	i	i	i	i
N#Cc1cccc(NC(=O)COC(=O)c2ccccc2OCc2ccc(Cl)cc2)c1	i	i	i	i	i
O=C(NCC1(c2ccccc2)CCC1)c1nc2n(n1)-c1ccccc1S(=O)(=O)N2	i	i	39.4	i	i
Cc1cc(O)cc2cc3c(c(O)c12)C(=O)CCC3O (stereo unspecified)	i	i	i	i	51
COc1cccc(C2C3=C(CC(C)(C)CC3=O)Nc3ccccc3N2C(=O)Nc2ccc(Cl)c(Cl)c2)c1 (stereo unspecified)	i	i	i	i	i
COc1ccc(NC(=O)c2ccc(SCCN3CCOCC3)nc2)c(OC)c1	i	i	i	i	i
SMILES	USP8 inh	USP30 inh	USP10 inh	USP28 inh	USP17 block
CS(=O)(=O)N1CCc2cc(C(=O)Nc3ccc(Cc4ccncc4)cc3)ccc21	i	i	i	75	i
Cc1cccc(-n2nc(C)c3c2NC(=O)CC3C(=O)c2ccc3c(c2)OCO3)c1 (stereo unspecified)	i	i	i	i	i
N#Cc1cccc(NC(=O)N2CCC(CCOc3ccccc3)CC2)c1	i	33	i	i	i
COc1cc(NC(=O)C2Cc3ccccc3CN2C(=O)c2ccco2)cc(OC)c1OC (stereo unspecified)	i	i	i	i	i
Cc1sc(NC(=O)C2CCCCC2)nc1-c1ccccc1	i	i	i	i	i
Cc1cccc2c(=O)c3c([nH]c12)CCN(CC(=O)NCc1ccccc1)C3	i	i	i	i	i
O=C(Nc1ccc2c(c1)OCCO2)Nc1ccc2nc3n(c(=O)c2c1)CCCC3	i	i	i	68	32
CN1[C@H]2CCN(C(=O)C3CCC3)CC[C@@H]2Oc2ccccc2S1(=O)=O	i	i	i	i	i
CN(C(=O)Cc1cccc(F)c1)c1nc2c(s1)CCc1occc1-2	i	i	i	i	i
CCCOc1ccc(-c2ccc(-c3nc(CCC)no3)cc2)cc1	i	i	i	i	i
COc1ccc(C(=O)C2CC(=O)Nc3c2c(C)nn3-c2ccc(Br)cc2)cc1 (stereo unspecified)	30	i	i	i	58
O=C(OCc1ccc(Br)cc1)c1ccc2ccccc2n1	i	i	i	81.6	i
COc1ccc2c(c1)CCc1c-2n[nH]c1C(=O)Nc1ccccc1OC	i	i	i	i	50
CCc1noc(-c2c(C)cc(C)n2CC(=O)NCc2ccc(Cl)cc2)n1	i	39.4	i	i	i
COc1ccc(-n2nc(C)c3c2NC(=O)CC3C(=O)c2ccc3c(c2)OCO3)cc1 (stereo unspecified)	i	39	i	i	i
O=c1oc2ccccc2c(N2CCN(c3ccccn3)CC2)c1CN1CCCC1	i	i	i	i	i
CC(=O)c1ccc(NC(=O)COC(=O)c2c[nH]c3ccccc23)cc1	i	nt	i	nt	34
CCOC(=O)c1c2ccc(OCC(=O)NCc3ccco3)cc2n2ccccc12	63	i	i	i	i
O=C(Nc1cnc(N2CCCCC2)nc1)c1c(F)cccc1Cl	i	i	i	i	i
O=S(=O)(c1cccc(F)c1)N1CCN(c2nnnn2-c2ccccc2)CC1	i	i	i	i	30
Cc1ccc2c(=O)c3c([nH]c2c1C)CCN(CC(=O)NCc1ccc2c(c1)OCO2)C3	i	i	i	i	52
COc1ccc2nc(Nc3nc(-c4cnc(N5CCOCC5)nc4C)cc(=O)[nH]3)nc(C)c2c1	i	i	i	i	52
COCCCNC(=O)c1ccc(Cn2c(=O)c3ccccc3n(CC(=O)NC3CCCCC3)c2=O)cc1	i	45.8	i	i	61.8
O=S(=O)(Nc1ccc2cn[nH]c2c1)c1ccc2c(c1)OCCO2	i	i	i	i	i
COc1ccc(NS(=O)(=O)c2ccc(-c3cnc(C)o3)cc2)cc1	i	i	i	i	i
CCOc1ncccc1C(=O)Nc1ccnn1Cc1ccccc1	i	i	50	i	i
C[C@H](NC(=O)[C@H](Cc1c[nH]c2ccccc12)n1c(=O)[nH]c2ccccc2c1=O)C(=O)N1CCC(C(=O)O)CC1	i	i	i	i	i
O=C(NC1CCCC1)c1ccc(-c2ccc(S(=O)(=O)NCc3ccccc3)cc2)cc1	45.0	41.0	i	i	i
COc1c(C(O)CC(C)C)ccc(Oc2c(O)cc(C)cc2C=O)c1C(=O)O (stereo unspecified)	i	i	i	i	44
COC(=O)c1cccc(NC(=O)c2ccc(OC)c(S(=O)(=O)N3CCCc4ccccc43)c2)c1	i	i	i	i	i
